In the library only some 3.8% were active in any assay of this set; here they are far more common.
Ecoli rRNA inh: selective bacterial rRNA inhibition in E. coli. E. coli WT GFP vs humanized-ribosome RFP mutants, fluorescence, 24 h; active compounds read low; DMSO median 0, no signal -100. GFP signal change (wild-type ribosome), % (test concentration not listed). actives 1.6% (n = 350,000). AID 720706;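 active = significant combined selectivity score with lowered wild-type GFP, culture density cut under 30%, mutant RFP and density less affected; inactive = any of these conditions unmet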
ADAM10 inh: ADAM10 inhibition, QFRET primary screen. O14672. recombinant ADAM10, EDANS/DABCYL FRET peptide cleavage, 3 h. inhibition, % at 7 µM. actives 0.62% (n = 370,000). AID 720582;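 active = inhibition above a per-campaign cutoff equal to the mean of compounds falling between control-based bounds plus 3 SD, cut at about 20% in these data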;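 note: 0% = DMSO wells while the 100% control is not disclosed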
FGF22 binding: shifts melting point of recombinant human FGF22; recombinant FGF22 thermal shift, SYPRO orange fluorescence; percent of sucrose octasulfate shift, DMSO zero; actives 1.5% (n = 340,000); activity (Tm shift, normalised), % at 9.99 µM; AID 651658;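 active = mean Tm shift, scaled 0 neutral to 100 positive control, at about 1.3% or above, every replicate too, limit read from the data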
ADAM17 inh: inhibitors of human ADAM17. inhibition, % at 6.95 µM. P78536. recombinant ADAM17, EDANS/DABCYL FRET peptide cleavage. AID 720648. actives 0.83% (n = 370,000);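 active = inhibition above the mean of compounds lying between control limits plus 3 SD, set per campaign, cut at about 8.5% in these data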;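 note: 0% = DMSO-only wells as the low control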
Target sequence (P78536 215-824 limits assumed): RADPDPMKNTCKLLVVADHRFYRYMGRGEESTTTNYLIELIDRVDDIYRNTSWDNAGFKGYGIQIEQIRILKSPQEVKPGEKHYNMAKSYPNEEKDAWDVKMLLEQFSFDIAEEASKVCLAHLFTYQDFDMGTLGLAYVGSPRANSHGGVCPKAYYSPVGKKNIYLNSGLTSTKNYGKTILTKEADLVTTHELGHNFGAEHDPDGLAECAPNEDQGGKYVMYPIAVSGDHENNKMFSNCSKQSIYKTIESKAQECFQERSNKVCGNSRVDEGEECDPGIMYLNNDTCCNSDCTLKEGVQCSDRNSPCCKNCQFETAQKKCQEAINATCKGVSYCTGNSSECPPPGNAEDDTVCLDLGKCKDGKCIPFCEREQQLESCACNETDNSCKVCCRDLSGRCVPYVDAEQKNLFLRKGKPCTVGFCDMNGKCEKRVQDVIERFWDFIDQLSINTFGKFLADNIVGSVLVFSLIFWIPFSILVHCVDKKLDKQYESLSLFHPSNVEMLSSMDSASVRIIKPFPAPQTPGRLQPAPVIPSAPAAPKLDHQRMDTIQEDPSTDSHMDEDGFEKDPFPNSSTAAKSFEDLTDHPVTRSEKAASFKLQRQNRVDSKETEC
KLK7 zymogen act: activators of human kallikrein-7 zymogen. purified proKLK7, EDANS-DABCYL substrate fluorescence; 100% is mature enzyme control, 0% vehicle. activation, % at 7 µM. actives 0.9% (n = 370,000). AID 652039;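 active = activation above the mean of all tested compounds plus 3 SD, computed per campaign excluding outliers beyond control limits, cut at about 13% in these data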
proKLK7 act conf: confirmation of human kallikrein-7 zymogen activators. shares compounds with KLK7 zymogen act. purified proKLK7, EDANS-DABCYL substrate fluorescence; scaled: vehicle 0, mature enzyme 100. activation, % at 7 µM. actives 68% (n = 3,200);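 active = activation, as change over the incubation, above the mean of all tested compounds plus 3 SD, cut at about 13% in these data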
EDANS interfere: fluorescence interference counter-screen for KLK7 activators | activation, % at 7 µM | EDANS-DABCYL substrate fluorescence interference, no enzyme, 4 h; solvent 0%, active enzyme control 100% | actives 80% (n = 3,200) | shares compounds with KLK7 zymogen act | AID 686952;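 active = activation above the all-compound mean plus 3 SD, ignoring values outside control-based bounds, cut at about 4.8% in these data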;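 note: value is the 4 h activation minus the activation read at time zero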
EDANS interf: counter-screen for kallikrein-7 activators: EDANS-DABCYL interference, dose response | shares compounds with KLK7 zymogen act | EDANS-DABCYL peptide fluorescence interference, no enzyme | EC50, µM | actives 20% (n = 250);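 active = compounds that raise the fluorescence signal in this interference counterscreen, with EC50 at or below 10 µM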;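 note: intact quenched peptide substrate alone read at 355 nm excitation and 520 nm emission; signal is fluorescence gain from T0 to T4 after four hours at room temperature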
* = called active by the depositor; i = inactive; / = not tested or not shown.

SMILES	Ecoli rRNA inh	ADAM10 inh	FGF22 binding	ADAM17 inh	KLK7 zymogen act	proKLK7 act conf	EDANS interfere	others
C[C@@H]1CCCCO[C@H](CN(C)Cc2ccc3c(c2)OCO3)[C@H](C)CN([C@@H](C)CO)C(=O)c2cc(NC(=O)Nc3ccc(F)cc3)ccc2O1	-9.8	/	-0.7	/	/	/	/
CCCn1nnnc1NCc1ccc(SC)cc1	0.4	9.1	-0.2	-3.2	-0.1	/	/
COc1ccc2[nH]c3c(=O)n(CCCC(=O)NC4CCC(C)CC4)c(=S)[nH]c3c2c1 (stereo unspecified)	6.1	-17.4	-0.3	-4.5	-0.4	/	/
C[C@H]1CN([C@@H](C)CO)C(=O)Cc2cc(NS(=O)(=O)c3ccccc3)ccc2O[C@@H]1CN(C)C	2.3	/	0.1	/	/	/	/
CC(C)CC#Cc1ccc2c(c1)O[C@H](CN(C)C(=O)c1cnccn1)[C@H](C)CN([C@H](C)CO)S2(=O)=O	1.6	/	0.1	/	/	/	/
CN1C(=O)c2cc(NC(=O)Nc3cccc(Cl)c3)ccc2OC[C@H]2O[C@@H](CC(=O)O)CC[C@@H]21	1.6	/	/	/	/	/	/
CC=Cc1ccc2n(c1=O)C[C@@H]1[C@@H](CO)[C@H](C(=O)NCCc3cn(C)cn3)N(C(=O)C3CCC3)[C@H]21 (mixture of isomers)	3.1	/	-0.2	/	/	/	/
CCCC(=O)Nc1c(-c2ccc(OC)cc2)c(=O)c2ccccc2n1C	/	-332.1	/	-107.3	17.1*	19.8*	16.6*	EDANS interf=i
Cc1cccc(C2=NN(c3ccc(Br)cc3)[C@@H](C(=O)N3CCOC3=O)[C@@H]2c2ccc([N+](=O)[O-])cc2)c1	16.3	11.3	0.0	6.5	0.5	/	/
CCN(CC)CCN1C(=O)c2ccccc2NC1c1ccccc1F (stereo unspecified)	/	i	/	-330.9	73.6*	26.1*	37.6*
CCN1CCSc2ccc(C(=O)NCc3ccccc3Br)cc21	-0.6	i	0.0	-382.8	-25.1	/	/
Nc1ccc(-c2ccc(C(=O)O)s2)cn1	/	i	-0.2	i	19.1*	72.9*	81.8*
N#C/C(=C\c1ccc2c(c1)OCCO2)C(=O)Nc1nccs1	-1.9	-103.0	-0.3	-41.2	1.5	/	/
Cc1ccc(C(=O)C=Cc2ccc3c(c2)OCO3)c(C)c1	-8.9	-1.8	/	-0.4	-0.5	/	/
CC[C@@H]1C(c2ccc(F)cc2)=NN(c2ccccc2)[C@H]1C(=O)N1CCOC1=O	13.7	-90.3	-0.3	-22.6	81.0*	64.4*	53.7*	EDANS interf=7.35*
CNc1cncc(-c2cccc(O)c2)n1	6.3	i	-0.1	i	37.4*	35.1*	36.4*
COc1cccc(CNC(=S)Nc2ccc3c(c2)c(=O)n(C)n3C)c1	8.9	i	-0.3	-477.8	25.4*	11.2	13.1*
CCOc1ccc(-c2c(C(=O)N/N=C/c3cccs3)nnn2-c2nonc2N)cc1	-0.3	4.8	-0.1	4.1	-0.1	/	/
CCOC(=O)CNc1c(-c2ccc(O)cc2)nc2ccccn12	/	i	/	-269.6	20.1*	27.3*	61.9*
Cc1cccc(-c2nnc(SCC(=O)Nc3ccc(-c4nc5ccc(C)cc5s4)cc3)n2Cc2ccco2)c1	/	-90.6	/	-22.7	67.8*	61.7*	91.6*
CN1CCN(CCCNC(=O)c2ccc3c(c2)N(Cc2ccc(F)cc2)CCS3)CC1	2.9	i	0.0	i	76.2*	-8.3	-15.2
O=C(Nc1ccccc1C(=O)Nc1ccccc1C(=O)NCc1ccco1)c1ccco1	-10.2	-24.9	-0.2	-16.2	19.8*	-103.5	-119.2
COc1cc(NC(=O)c2ccc3c(c2)S(=O)(=O)N=C2CCCCCN23)cc(OC)c1	-3.3	-0.7	-0.5	1.1	15.2*	6.5	1.0
CC(C)OCCCn1c(-c2ccco2)nc2nc3ccccc3nc21	/	i	/	-219.4	3.9	/	/
CS(=O)(=O)c1ccc(-c2sc3cc4c(cc3c2C(=O)NN2CCOCC2)OCO4)cc1	4.0	i	0.0	-343.9	43.4*	34.5*	27.5*	EDANS interf=>69.5
SMILES	Ecoli rRNA inh	ADAM10 inh	FGF22 binding	ADAM17 inh	KLK7 zymogen act	proKLK7 act conf	EDANS interfere	others
C[C@@H]1CCCCO[C@@H](CN(C)S(=O)(=O)c2ccc(F)cc2)[C@@H](C)CN([C@H](C)CO)C(=O)c2cc(NC(=O)Nc3ccc(C(F)(F)F)cc3)ccc2O1	-4.1	/	/	/	/	/	/
CO[C@H]1CN(C)C(=O)c2cc(NS(=O)(=O)c3cccc(F)c3)ccc2OC[C@@H](C)NC[C@@H]1C	3.6	/	-0.1	/	/	/	/
O=C(/C=C/c1ccc(F)cc1)Nc1ccc2[nH]c(=O)[nH]c2c1	1.7	-8.1	-0.3	-4.0	34.6*	100.6*	92.9*
O=C(N/N=C/c1ccco1)c1ccccc1OCc1ccccc1Cl	-34.5	-3.8	0.1	2.5	-0.2	/	/
CCN(CC)CCN1C(=O)c2ccccc2NC1c1ccc(C)cc1 (stereo unspecified)	/	i	/	-270.6	74.6*	28.8*	37.1*
C[C@@H]1CN([C@@H](C)CO)C(=O)c2cccc(NS(C)(=O)=O)c2O[C@@H]1CN(C)Cc1ccc(Oc2ccccc2)cc1	5.6	/	0.0	/	/	/	/
O=C(Nc1ccc2[nH]c(=O)[nH]c2c1)c1c(F)c(F)c(F)c(F)c1F	20.8	-40.2	0.3	-15.7	18.9*	28.8*	22.2*	EDANS interf=i
COc1ccc(C2C3=C(CC(C)(C)CC3=O)N(CCN3CCOCC3)C3=C2C(=O)CC(C)(C)C3)cc1	6.2	-414.4	0.1	-135.0	12.6*	5.1	14.9*
Cc1cc(C)c2c(N)c(C(=O)Nc3nccs3)sc2n1	/	i	/	i	119.7*	-2.8	-10.9
CCN1C(=O)c2cccc3c(S(=O)(=O)N4CCCC4C(=O)O)ccc1c23 (stereo unspecified)	-3.3	-213.7	0.0	-97.1	36.7*	22.4*	24.1*
CNc1cncc(-c2cccc(C(=O)NC3CC3)c2)n1	-6.0	i	0.1	i	54.4*	47.2*	55.0*
CCN1CCSc2ccc(C(=O)NCc3ccccc3F)cc21	2.1	i	0.4	i	30.7*	50.0*	-25.9	EDANS interf=>69.5
CCN1CCN(S(=O)(=O)c2ccc3c4c(cccc24)C(=O)N3CC)CC1	4.9	i	-0.2	-349.5	55.5*	44.0*	45.7*
C/C(=N\NC(N)=O)c1ccccc1	18.6	0.7	0.3	2.1	-0.5	/	/
Cc1cccc(NC(=S)Nc2cccc3ccccc23)c1	-1.5	-117.3	0.7	-35.4	-10.9	/	/
COCC(=O)N1[C@H](CO)[C@H](c2ccccc2)C12CN(C(=O)c1cccc(F)c1)C2	-0.2	/	0.1	/	/	/	/
C[C@@H](NC(=O)C[C@H]1CC[C@@H]2[C@H](COC[C@H](O)CN2Cc2cc(F)ccc2F)O1)c1ccccc1	-1.8	/	-0.5	/	/	/	/
